Compounds with a hit are over-represented: about 6.2% of the library has one in this group of screens.
GRIN3A LBD mod: binders of NR3A ligand-binding domain, primary screen, biophysical, differential scanning fluorimetry, uHTS. Glutamate receptor ionotropic, NMDA 3A (GRIN3A) ligand-binding domain. actives 2.5% (n = 340,000). Tm shift relative to glycine control, % at 25 µM. NR3A LBD differential scanning fluorimetry, Tm shift; 0% = protein alone, 100% = glycine-bound protein. AID 1259313, 2017;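 active = melting temperature shift of at least 10% of the positive control shift, at one fixed dose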
AI-2 QS mod: Vibrio harveyi AI-2 quorum sensing modulators, primary screen, JMH597 strain, luminescence/OD600 ratio; Vibrio harveyi JMH597 AI-2 luminescence/OD600 ratio, 9 h; stronger effect = lower value; strain lacks LuxN and CqsS sensors; 0 = neutral-control median; activity change, % at 7.5 µM; actives 0.4% (n = 300,000); AID 2094, 2009; in the data active = activity change below about -75%, passing the limit was not always enough;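 note: luminescence divided by OD600 gain over 9 h not by final OD600 alone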
AHR act: AHR activators, primary screen, cell-based, luminescence, luciferase reporter, human. Aryl hydrocarbon receptor (Homo sapiens), P35869. AID 2796, 2010. AHR-responsive luciferase reporter cells. actives 2.5% (n = 320,000). activation, % at 5 µM; in the data active = activation above about 47%
Mot1-301 SUMO: yeast Mot1-301 growth rescue at high temperature, primary screen, SUMOylation pathway inhibitor project, S. cerevisiae, ATP luminescence, 38.5C. AID 2716, 2010. actives 1% (n = 320,000). growth rescue, % at 18.8 µM. S. cerevisiae Mot1-301 growth rescue; percent above DMSO median, 100 means doubled;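 active = every valid replicate shows activation above 250% relative to neutral control wells; inactive = the rest, any valid replicate at or below 250%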
NTR1 agonist: agonists of human NTR1, primary screen, imaging, U2OS cells, beta-arrestin-GFP, high content. NTR1-U2OS beta-arrestin-GFP spot imaging, agonist mode. Neurotensin receptor type 1 (Homo sapiens), P30989. actives 0.17% (n = 330,000). AID 493036, 2011. activation, % at 20 µM;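 active = activation at or above 40% of the spot to cytoplasm intensity ratio, with at least 20 cells analyzed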
Target sequence (P30989 whole entry, looked up): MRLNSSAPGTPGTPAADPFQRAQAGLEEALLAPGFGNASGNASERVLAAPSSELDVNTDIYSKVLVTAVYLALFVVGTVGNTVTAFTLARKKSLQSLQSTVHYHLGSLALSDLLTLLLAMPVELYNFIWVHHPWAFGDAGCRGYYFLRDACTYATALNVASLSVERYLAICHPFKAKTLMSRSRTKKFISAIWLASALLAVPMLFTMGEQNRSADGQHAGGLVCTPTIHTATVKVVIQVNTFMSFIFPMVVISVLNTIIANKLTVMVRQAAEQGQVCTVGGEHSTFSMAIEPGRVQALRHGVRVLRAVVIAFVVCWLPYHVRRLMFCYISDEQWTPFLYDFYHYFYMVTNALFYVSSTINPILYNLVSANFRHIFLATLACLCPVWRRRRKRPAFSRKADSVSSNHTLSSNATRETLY
Cardio protect: cardioprotection against H2O2-induced cell death, primary screen, uHTS, H9c2 cells, ATPLite luminescence. H9c2 cardiomyocytes, H2O2 injury protection, 2 h. protection from H2O2 cell death, % at 20 µM. actives 0.63% (n = 360,000). AID 588492, 2011;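 active = compounds giving at least 50% protection of heart cells from peroxide-induced death in the single-dose screen, raw or plate-pattern-corrected value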
NTR1 ag conf: NTR1 agonists, single-dose retest, confirmation, imaging, U2OS cells, beta-arrestin-GFP, single concentration. shares compounds with NTR1 agonist. NTR1-U2OS beta-arrestin-GFP translocation imaging. activation, % at 20 µM. actives 38% (n = 480). AID 504550, 2011;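 active = mean activation at 20 µM of at least 40%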
Numbers stand for hits; 0 = inactive; - = no result given.

SMILES	GRIN3A LBD mod	AI-2 QS mod	AHR act	Mot1-301 SUMO	NTR1 agonist	Cardio protect	NTR1 ag conf
C[C@@H](NC(=O)c1[nH]cnc1C(=O)Nc1ccc(Cl)cc1)c1ccccc1	0	-	0	0	44	0	54
COc1ccc(NC(=O)C[C@H]2C(=O)N(c3ccc(OC)cc3)C[C@@H]2C)cc1	-	-	-	-	-	0	-
O=C1C(=Cc2ccccn2)CCc2ccccc21	-	-	-	-	-	0	-
COc1ccc(CN2CCN(C(=O)CCC(=O)Nc3nnc(C4CCCCC4)s3)CC2)cc1F	0	0	0	0	0	0	-
CC(=O)c1cc(NC(=O)c2ccc([N+](=O)[O-])cc2)c(=O)oc1C	0	0	0	0	0	0	-
CCc1nc2c(OCc3ccc(C(F)(F)F)cc3)cccn2c1N(C=O)Cc1ccc(OC)cc1	-	-	-	-	-	0	-
CCOc1cc(NC(=O)c2ccccn2)c(OCC)cc1NC(=O)c1ccccc1	0	0	0	0	0	0	-
CCC1(CC(C)C)SC(N)=NC1=O (stereo not given)	0	-	-	-	-	0	-
CSc1nnc(-c2ccccc2SC)o1	0	0	0	0	0	0	-
COC(=O)c1nc(NC(=S)NC(=O)c2cccs2)sc1C	0	0	0	0	0	0	-
Cc1ccc(NS(=O)(=O)c2ccc(Cl)c(NC(=S)NC(=O)C3CCCCC3)c2)cc1Cl	33	0	0	0	55	0	0
CCc1ccc(OCC2NCCc3cc(OC)c(OC)cc32)cc1 (stereo not given)	0	0	0	0	0	0	-
Fc1ccc(-n2nnnc2-c2cnc(-c3cccs3)nc2C(F)(F)F)cc1	0	0	0	0	49	0	67
O=C(Nc1nc(-c2ccccc2)cs1)c1ccc(N2CCOCC2)c([N+](=O)[O-])c1	0	0	0	0	70	0	0
Clc1ccc(OCCOCCNCc2ccccc2)cc1Cl	0	0	0	0	0	0	-
COc1ccc(Cn2cc3c(-c4ccc(F)cc4)nnc-3c3cc(OC)c(OC)cc32)cc1	0	-	0	0	46	0	78
Cc1ccc(S(=O)(=O)N2CCCCC2)cc1NCC(=O)Nc1ccc(Br)cc1F	-	-	-	-	-	0	-
Cc1cccc(NC(=O)c2nc[nH]c2C(=O)N[C@@H](Cc2ccccc2)C(=O)OC(C)(C)C)c1	0	0	0	0	51	0	53
COc1cc(C(=O)/C=C/c2cccnc2)c([N+](=O)[O-])cc1OC	0	0	0	0	42.2	0	47.0
COc1ccc(-c2ccc(C(=O)NCc3ccc(N(C)C)cc3)c3occc23)c(C)c1	-	-	-	-	-	0	-
CCC(C)(C)C1CCC(=NNC(=S)Nc2ccccc2)CC1 (stereo not given)	0	0	0	0	0	0	-
CC(C)=CCc1c(O)c(CC=C(C)C)c2c(c1O)C(=O)CC(c1ccc(O)cc1)O2 (stereo not given)	15	0	0	0	46	0	0
Cc1ccc(NC(=O)c2ccc3nc[nH]c3c2)nc1	0	0	0	0	0	0	-
O=C(/C=C/c1ccc(OCCCF)cc1)Nc1ccnc(-c2ccncc2)n1	0	0	0	0	56	0	0
COc1ccc(C(=O)O/N=C(\N)c2ccc(OC)c(OC)c2)c(OC)c1	0	0	0	0	0	0	-
O=C(c1ccc(Cl)cc1)C(CN1CCCCC1)c1ccccc1 (stereo not given)	-	0	0	0	50	0	60

Assay outcomes: PubChem BioAssay, several laboratories
